From PubChem BioAssay AID602474 (National Center for Advancing Translational Sciences (NCATS), 2012)
Records with an inconclusive call do not appear. A number with no mark means an inactive call. Active and inactive are the calls of the source. Calls come from the whole dose curve; as a rule, active = well fitted inhibition curve with a large enough effect; inconclusive = small, poorly fitted or top-dose-only effect; inactive = no such curve, though single readings can be large or run the other way.

Each molecule was assayed against Luciferin 4-monooxygenase (Photinus pyralis) (UniProt P08659) (assay: FLuc inhibitory activity for the follow-up compounds in a biochemical assay with a commercial detection reagent - BriteliteTM Plus (PerkinElmer)). Details: purified FLuc, Britelite Plus luminescence; series mostly up to 38.3 µM; activity change, negative = inhibition: at the top concentration.
Chain of Luciferin 4-monooxygenase (Photinus pyralis) (P08659 whole entry, looked up): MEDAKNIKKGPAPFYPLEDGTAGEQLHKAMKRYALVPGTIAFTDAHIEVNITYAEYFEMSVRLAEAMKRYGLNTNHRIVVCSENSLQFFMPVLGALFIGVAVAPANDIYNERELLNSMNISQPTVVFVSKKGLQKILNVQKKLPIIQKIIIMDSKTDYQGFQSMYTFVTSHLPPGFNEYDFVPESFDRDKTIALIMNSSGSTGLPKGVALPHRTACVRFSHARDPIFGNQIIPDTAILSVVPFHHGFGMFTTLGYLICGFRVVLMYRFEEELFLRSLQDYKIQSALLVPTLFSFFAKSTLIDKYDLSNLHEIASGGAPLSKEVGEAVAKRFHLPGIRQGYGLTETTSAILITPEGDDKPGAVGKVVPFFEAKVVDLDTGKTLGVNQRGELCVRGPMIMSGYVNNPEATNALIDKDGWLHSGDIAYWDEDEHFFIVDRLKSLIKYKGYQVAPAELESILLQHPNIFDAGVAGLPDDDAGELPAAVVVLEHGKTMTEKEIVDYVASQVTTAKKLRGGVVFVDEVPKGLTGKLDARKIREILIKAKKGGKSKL
Source text: NCGC Assay Overview: Firefly (Photinus pyralis) luciferase is one of the most commonly used transcriptional reporters. It is considered one of the more dynamically responsive reporters - that is, responsive to changes in reporter transcription - as it requires no post-translational modifications and is enzymatically active directly after protein synthesis (Wood, 1998). With no endogenous expression in mammalian cells and without the requirement of external excitation, it offers very little background signal, thus generally providing excellent signal to background for most assays. Previous profiling work to determine the prevalence of compounds that affect FLuc enzymatic activity (PubChem AID 411) identified that ~3% of the MLSMR library (then at ~72K) inhibited FLuc (Auld et al., 2008). […] Of the compounds identified in this profile that inhibited FLuc, 151 compounds were selected for further analysis, in an effort to better understand their mode of inhibiting FLuc. The assay described here was to determine the activity of the compounds in a FLuc assay that used a commercial formulation of detection reagent (BriteliteTM Plus; PerkinElmer).
NCGC Assay Protocol Summary: Reagents: Britelite Plus detection reagent; 50mM Tris acetate, pH 7.5; 10nM P. pyralis luciferase (Sigma #L9506) Control compounds used were two known firefly luciferase inhibitors (3-(5-(3-chlorophenyl)-1,2,4-oxadiazol-3-yl)benzoic acid and 5-(2-fluorophenyl)-3-phenyl-1,2,4-oxadiazole), and DMSO. Assay Summary: Three microliters of buffer containing firefly luciferase (final concentrations: 50mM Tris acetate, 10nM P. pyralis luciferase) are dispensed into each well of a Greiner white, solid-bottom 1536-well format plate using a flying reagent dispenser (FRD). These assay plates were then treated with 23nL of compound or DMSO using a Kalypsys pin tool, which allows for delivery of a 12-point intraplate titration of each compound to the assay plate (quantitative HTS), with final compound concentrations ranging from approximately ~38uM to 0.2nM. Three microliters of 2X Britelite Plus detection reagent was then delivered by FRD to each well. Luciferase activity was then measured using a ViewLux CCD imager (PerkinElmer), with an average exposure time of 2-30 seconds (2X binning, medium/high gain).

| SMILES | activity change, negative = inhibition [%] | Potency |
| --- | --- | --- |
| O=C(O)c1ccc(NC(=O)c2ccccc2NC(=O)c2cccc(Br)c2)cc1 | 6.03 |  |
| O=C(Cc1ccccc1)Nc1ccccc1C(=O)Nc1ccc(C(=O)O)cc1 | -5.3 |  |
| O=C(Nc1ccccc1C(=O)O)c1cc(S(=O)(=O)NCc2ccccc2)ccc1Cl | -4.67 |  |
| Cc1ccc2nc(-c3ccc(N)cc3)sc2c1 |  | 0.895 µM (active) |
| O=C(O)c1cccc(NC(=O)c2cccc(S(=O)(=O)N3CCc4ccccc4C3)c2)c1 | -5.63 |  |
| CCOc1ccc2nc(NC(=O)c3ccoc3C)sc2c1 |  | 2 µM (active) |
| CC(C)C(=O)Nc1cccc(C(=O)Nc2ccccc2C(=O)O)c1 |  | 17.9 µM (active) |
| Cn1c(N/N=C/c2cc3ccccc3nc2Cl)nc2ccccc21 |  | 12.6 µM (active) |
| c1ccc2sc(-c3ccc4c(c3)OCO4)nc2c1 |  | 1.79 µM (active) |
| Cc1ccc(C(=O)O/N=C(\N)c2ccccn2)cc1 |  | 0.0283 µM (active) |
| CCOc1ccc2nc(NC(=O)c3ccccc3)sc2c1 |  | 2.52 µM (active) |
| Cc1ccc(NS(=O)(=O)c2ccc(Cl)c(C(=O)Nc3cccc(C(=O)O)c3)c2)cc1 | 2.08 |  |
| CCc1noc(C)c1C(=O)Nc1nc2ccc(OC)cc2s1 |  | 0.0504 µM (active) |
| Cc1ccc2sc(-c3ccc(N)cc3)nc2c1 |  | 0.798 µM (active) |
| COc1c(C)cccc1C(=O)Nc1ccc(-c2nc3ccccc3s2)c(Cl)c1 |  | 7.11 µM (active) |
| Nc1ccccc1C(=O)Nc1cccc(C(=O)O)c1 |  | 12.6 µM (active) |
| O=C(O)c1ccccc1NC(=O)c1ccccc1Nc1ccccc1 | -13.6 |  |
| C/C(=N\NC(=O)c1ccccc1NC(=O)c1ccc(Cl)cc1)c1ccncc1 |  | 0.0159 µM (active) |
| O=C(Nc1ccccc1C(=O)O)c1ccccc1 | -22.6 |  |
| CC(C)(C)NC(=O)c1ccccc1-c1nc2ccccc2s1 | -6.17 |  |

| SMILES | activity change, negative = inhibition [%] | Potency |
| --- | --- | --- |
| O=C(Nc1ccccc1C(=O)O)c1cccc(C(=O)Nc2ccccc2C(=O)O)c1 | -11.6 |  |
| CCOc1ccc2nc(NC(=O)c3ccccn3)sc2c1 |  | 0.895 µM (active) |
| O=C(O)c1cccc(NC(=O)c2ccccc2NC(=O)c2ccccc2F)c1 | -10.9 |  |
| CCOc1ccc(C(=O)Nc2ccccc2C(=O)O)cc1 |  | 3.56 µM (active) |
| COc1ccc2nc(NC(=O)c3ccc(S(=O)(=O)N4CCCC(C)C4)cc3)sc2c1 (stereo not given) | -22.2 |  |
| COc1ccc(Br)cc1C(=O)Nc1ccc(C(=O)O)cc1 | -10.9 |  |
| O=C(Nc1ccccc1C(=O)O)c1cccc(NC(=O)c2ccc(Br)o2)c1 | -13.3 |  |
| Cc1c(C)c2ccc(OCC(=O)Nc3ccccn3)c(C)c2oc1=O |  | 0.04 µM (active) |
| Nc1ccc(-c2nc3cc(N)ccc3s2)cc1 |  | 4 µM (active) |
| COc1ccc2nc(NC(=O)c3ccc4ncsc4c3)sc2c1 |  | 25.2 µM (active) |
| O=C(O)c1ccc(NC(=O)c2cccc(C(=O)Nc3ccc(C(=O)O)cc3)c2)cc1 | -5.19 |  |
| Cc1ccccc1C(=O)Nc1cccc(C(=O)Nc2ccccc2C(=O)O)c1 | 0.207 |  |
| COc1ccc(CC(=O)Nc2cccc(C(=O)Nc3ccccc3C(=O)O)c2)cc1OC | -7.35 |  |
| Cc1c(NS(C)(=O)=O)cccc1-c1nc2ccccc2s1 | -34.5 |  |
| COc1ccc(C(=O)Nc2nc3ccc(OC)cc3s2)cc1 | -14.5 |  |
| O=C(O)c1ccc(NC(=O)c2cc(S(=O)(=O)N3CCCCC3)c(Cl)cc2Cl)cc1 | -26.9 |  |
| Nc1ccc(-c2nc3ccc(N)cc3s2)cc1 |  | 0.565 µM (active) |
| O=C(O)c1cccc(NC(=O)c2ccccc2NC(=O)c2ccco2)c1 | -7.53 |  |
| COc1ccc(-c2nc3ccccc3s2)cc1O |  | 0.711 µM (active) |
| O=C(O)c1cccc(NC(=O)c2cccc(S(=O)(=O)N3CCc4ccccc43)c2)c1 | -7.51 |  |
